14 compounds from the supplement of paper PMC10503962 can be followed below.

The assay deals with Trichuris muris adult worms. Nature of the assay: mean motility score (Paragon pixel variance) of adult worms (arbitrary units); higher = more motile worms, i.e. less anthelmintic effect; extreme values may be limits of the assay. The settings on record: 100 µM; 24 h. The essentials:
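Motility score was obtained through Paragon pixel-variance analysis and averaged across replicate wells. To generate it, single adult Trichuris muris worms taken from infected NOD SCID mice were kept for 24 h at 37°C and 5% CO2 in 96-well plates, each well holding 100 μL RPMI-1640 plus antibiotics and drug at 100 μM (1% v/v DMSO). The plates were then recorded on an automated phenotyping platform (200 frames, 100 ms apart).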
Compound `O=C(c1ccccc1)c1ccc2n1CCC2C(=O)O` (centres undefined) [ketorolac] showed a mean motility score of 2460. The compound `CCO[C@@H](Cc1ccc(OCCc2ccc(OS(C)(=O)=O)cc2)cc1)C(=O)O` [tesaglitazar] gave a mean motility score of 3880.

For the compound `Cc1ccc(S(=O)(=O)O)cc1.Clc1cccc(Cl)c1NC1=NCCN1` [clonidine p-toluenesulfonic acid], the mean motility score came out at 3620. As to `COc1ccc2c(c1)c(CC(=O)O)c(C)n2C(=O)c1ccc(Cl)cc1` [indomethacin], the mean motility score was 2460. `O=C1C(O)=C([C@H]2CC[C@H](c3ccc(Cl)cc3)CC2)C(=O)c2ccccc21` [atovaquone] returned a mean motility score of 1650. Turning to `CC(C)(F)C[C@H](N[C@@H](c1ccc(-c2ccc(S(C)(=O)=O)cc2)cc1)C(F)(F)F)C(=O)NC1(C#N)CC1` [odanacatib], the mean motility score worked out at 3560. Compound `O=C(CCCCCCC(=O)Nc1ccccc1)NO` [vorinostat] came in with a mean motility score of 1260.

Consider `OC(CCCN1CCCCC1)(c1ccccc1)c1ccccc1` [diphenidol], for which the mean motility score was 1940. `CC(C)NCC(O)COc1cccc2ccccc12.Cl` (centres undefined) [propranolol hydrochloride] showed a mean motility score of 4260. Turning to `Nc1ccc(C(=O)Oc2ccccc2)c(O)c1` [phenyl aminosalicylate], the mean motility score stood at 1040. Under `NCCNCCNCCN` [trientine] stands 2070; under `Nc1ccc(S(=O)(=O)Nc2ccnn2-c2ccccc2)cc1` [sulfaphenazole], 3280.

As for `CN1C(C(=O)Nc2ccccn2)=C(O)c2ccccc2S1(=O)=O` [piroxicam], the mean motility score stood at 2510.

`OCCN(CCO)c1nc(N2CCCCC2)c2nc(N(CCO)CCO)nc(N3CCCCC3)c2n1` [dipyridamole] showed a mean motility score of 2870.
